# Out of some 52,000 compounds screened, about 1,700 (3.3%) were called active. For the sample, actives were picked, then their nearest neighbours and some compounds at random. Unmarked numbers belong to inactive results. Rule as the data show it: active = survival mostly below about 52% (no sharp cut-off); inactive = mostly above about 56%.
# System: Wild type
# Assay: S. aureus survival, RN4220 and DeltatarO strains – OD600, teichoic acid synthesis inhibitors, primary screen (AID 463173)
# Conditions: S. aureus RN4220 wild type/DeltatarO growth, OD600, 18 h, active compounds read low, screened at 18.75 µg/mL (by protocol)
row,SMILES,survival
1,CCOC(=O)c1c(C)[nH]c(C)c1S(=O)(=O)N1CCC(C(=O)NCc2cccc(C)c2)CC1,76%
2,CCOc1ccc(-c2c(C)nn3c(C)c(C(=O)NC(C)c4ccccc4)cnc23)cc1OCC (stereo unspecified),75%
3,CC1CCC(Nc2nc3c(-c4ccc(Cl)cc4)nnn3c3ccccc23)CC1 (stereo unspecified),25%
4,COc1ccc2c(c1)-c1nc(NC(=O)c3cccc(Br)c3)sc1CC2,54%
5,O=C(Nc1ccc(N2CCC(N3CCCCC3)CC2)c(C(=O)O)c1)c1ccccc1,70%
6,CCOc1ccc(NS(=O)(=O)c2ccc3[nH]cc(C(=O)N4CCCCCC4)c(=O)c3c2)cc1,122%
7,COc1ccc(-c2noc(CN(C(=O)Cc3ccc(C)cc3)C(C)C)n2)cc1,5% (active)
8,Cc1nn(CC(=O)NCc2ccccc2Cl)c(=O)c2nn(-c3ccccc3)c(C)c12,130%
9,CCOC(=O)c1cnc2c(C)cc(C)cc2c1NCCc1ccc(OC)c(OC)c1,75%
10,Cc1ccc(-c2nc3ccccc3[nH]2)cc1NC(=O)COc1ccc(Cl)cc1Cl,45%
11,CCn1cc(S(=O)(=O)c2cc(C)cc(C)c2)c(=O)c2cc(F)c(N3CCCCC3)cc21,82%
12,O=C(NCCO)c1ccc2[nH]c3c(c2c1)CCCC3,102%
13,COC(=O)c1ccc(NC(=O)N2CCC(CN3CCc4ccccc4C3)CC2)cc1,1% (active)
14,CCCc1ccc(OC(C)C(=O)Nc2sc3c(c2C(=O)OC)CCCCC3)cc1 (stereo unspecified),-2% (active)
15,CCC1Oc2ccccc2N(CC(=O)NCc2ccccc2)C1=O (stereo unspecified),-3% (active)
16,Cc1coc2c(C)c3oc(=O)c(CC(=O)NCCc4ccc(Cl)cc4)c(C)c3cc12,99%
17,CCOC(=O)c1cc(C(C)(C)C)oc1CN,95%
18,O=C(CSc1nc2ccccc2nc1Cc1ccc(Cl)cc1)NCCc1ccccc1,69%
19,CCOc1ccc2ncc3c(-c4cccc(OC)c4)nn(-c4ccccc4)c3c2c1,125%
20,CCOC(=O)c1c(S(=O)(=O)NCC(=O)N2CCN(c3ccccc3)CC2)c(C)n(C)c1C,112%
21,Cc1cc([N+](=O)[O-])ccc1NC(c1nnc(-c2ccccc2)o1)c1ccccc1F (stereo unspecified),99%

row,SMILES,survival
1,Cc1ccccc1CCNC(=O)C1CCN(c2nc3ccccc3nc2C(F)(F)F)CC1,68%
2,Cc1cccc(-n2cnc3cc(C(=O)NC4CCCCCC4)ccc32)c1,124%
3,Cc1ccccc1C(=O)Nc1sc2c(c1C(=O)N1CCC(C)CC1)CCC(C)C2 (stereo unspecified),0% (active)
4,Cc1c(Cl)cccc1NC(=O)CCS(=O)(=O)c1ccc2c(c1)CC(=O)N2C,85%
5,O=C(c1cc2ccc3cccnc3c2[nH]1)N1CCN(c2cccc(C(F)(F)F)c2)CC1,-2% (active)
6,Cc1c(-c2ccccc2)c(=O)oc2ccc(OC(=O)N3CCOCC3)cc12,78%
7,Cc1cc(C)cc(-n2c(SCC(=O)N3CCC(C)CC3)nc3c([nH]c4ccccc43)c2=O)c1,-1% (active)
8,CCC(Oc1ccccc1F)C(=O)N1CCC(c2nc3ccccc3s2)CC1 (stereo unspecified),-3% (active)
9,Cc1ccc(Cl)cc1-n1c(=O)c2sc3ccccc3c2n(Cc2ccccc2)c1=O,77%
10,O=C(CN1C(=O)CCn2nc(-c3ccccc3)cc21)NCc1ccccc1,124%
11,Cc1ccc(C(=O)N2CCn3c4c(c5cc(C)ccc53)CCCC42)cc1 (stereo unspecified),-10% (active)
12,COc1ccc(NC(=O)CCc2nc3cccnc3n2-c2ccccc2)c(OC)c1,68%
13,Cc1oc(-c2cccc(Cl)c2)nc1CN1CCCC(C(=O)NCCc2ccc(Cl)cc2)C1 (stereo unspecified),-2% (active)
14,CCOc1ccccc1NC(=O)c1cc2ccc3cccnc3c2[nH]1,10% (active)
15,COc1ccc(NC(=O)CN2C(=O)CCc3cc(S(=O)(=O)N4CCOCC4)ccc32)c(OC)c1,66%
16,CCC(=O)C1=C(c2ccccc2)N(C(=O)CC)n2c(nnc2C2CCCCC2)S1,14% (active)
17,CCCCNC(=O)C1CCN(S(=O)(=O)c2ccc3c(ccn3CC)c2)CC1,124%
18,COc1ccc(NC(=O)c2ccco2)cc1NC(=O)COc1cc(C)ccc1C(C)C,85%
19,O=C(COc1ccccc1Cl)N(Cc1ccco1)Cc1ccco1,81%
20,CCOC(=O)c1nc(Nc2ccc(OC)cc2)c2ccccc2n1,143%
21,O=C(Nc1ccc(F)cc1F)c1cc(CN2CCOCC2)on1,69%

row,SMILES,survival
1,Cc1ccc(CN2CCC(CNC(=O)Nc3ccc(Cl)cc3)C2)cc1 (stereo unspecified),53%
2,COc1cccc2sc(N3CCN(C(=O)CCS(=O)(=O)c4ccc(F)cc4)CC3)nc12,87%
3,CC(=O)N1CCc2c(sc3c2c(=O)n(-c2ccccc2)c(=O)n3CC(=O)Nc2cccc(C)c2)C1,91%
4,CCOc1ccc(CCNC(=O)Cn2nnc(-c3ccccc3)n2)cc1OCC,98%
5,Cc1ccc(CNC(=O)Cn2c(SCC(=O)Nc3ccc(F)cc3)nc3ccccc32)cc1,131%
6,Cc1ccc(SCc2nc(-c3ccc(C(=O)NCc4ccc(Cl)cc4)cc3)oc2C)cc1,64%
7,COc1ccc(NC(=O)CSc2nnc(NC(=O)NC3CCCCC3)s2)cc1OC,65%
8,CCN(CC)S(=O)(=O)c1ccc(S(=O)(=O)NCc2ccc3c(c2)OCO3)cc1,108%
9,O=C(CN1C(=O)C2(SCC(=O)N2c2ccc(F)c(F)c2)c2ccccc21)Nc1cccc(Cl)c1 (stereo unspecified),68%
10,COc1ccc(/C=C\C(=O)NC2CC(=O)N(c3ccccc3)C2)cc1OC (stereo unspecified),134%
11,Cc1ccc(Cl)cc1N1CCN(C(=O)c2cc3ccc4cccnc4c3[nH]2)CC1,129%
12,Cc1oc2ncn(CC(C)C)c(=O)c2c1C(=O)N1CCN(c2ccc(F)cc2)CC1,57%
13,O=C1CC(c2nc3ccccc3n2CCCOc2ccccc2)CN1c1ccc(F)cc1 (stereo unspecified),107%
14,Cc1ccc(S(=O)Cc2nc(-c3ccc(C(=O)NCc4cccc(C)c4)cc3)oc2C)cc1 (stereo unspecified),99%
15,CCOc1ccc(N2CC(c3nc4ccccc4n3CCOc3ccc(CC)cc3)CC2=O)cc1 (stereo unspecified),79%
16,CCOCN(C(=O)Cn1c(C)nc2ccccc21)c1c(C)cccc1CC,124%
17,COc1cc(C2CC(=O)Nc3c2c(=O)[nH]c2ncnn32)ccc1O (stereo unspecified),77%
18,CCC(=O)C1=C(c2ccc(OC)c(OC)c2)N(C(=O)CC)n2c(CC)nnc2S1,55%
19,O=C(Cn1c(=O)n(Cc2ccccc2)c(=O)c2sc3ccccc3c21)NCc1ccccc1Cl,125%

# Source: PubChem BioAssay AID463173 (ICCB-Longwood Screening Facility, Harvard Medical School, 2010)
